# Screening data deposited in PubChem by National Center for Advancing Translational Sciences (NCATS).
# CHX counter = counter-screen for Shiga toxin inhibitors: cycloheximide protein synthesis inhibition; cell reporter, cycloheximide protein synthesis inhibition counterscreen; max response, %; actives 12% (n = 300,000); in the data active = max response mostly above about 13%, no sharp cut-off; inactive = mostly below about 14%; note: read at 38.3 µM for the half of the compounds with a filed dose
# Shiga toxin inh = Shiga toxin inhibition; Vero cells, Shiga toxin protein synthesis inhibition reporter; actives 9.2% (n = 290,000); inhibition, % at 38.7 µM; in the data active = inhibition mostly above about 28%, no sharp cut-off; inactive = mostly below about 43%
# HCV inhibitor = inhibitors of hepatitis C virus infection. Huh7.5.1 HCVcc-Cre infection, luciferase reporter, 44 h. Potency, µM (top dose mostly 41.8 µM), hits mostly inhibitors. actives 3.4% (n = 340,000). AID 651820; active = well fitted inhibition curve with a large enough effect; inconclusive = small, poorly fitted or top-dose-only effect, or another doubt; inactive = no such curve, though single readings can be large or run the other way
#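 Compounds are dispensed onto cells plated 4 h earlier at 1,000 per well, with HCVcc-Cre virus (about 0.5 moi) added next. Following 44 h of culture, luminescent signal is measured for 15 sec after 15 min with substrate at room temperature.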
# Lassa entry inh = blocks Lassa virus binding to or entry into cells; Lassa virus pseudotype entry inhibition, cell reporter; Potency, µM (highest dose often 37.9 µM), hits mostly inhibitors; actives 1.2% (n = 300,000); AID 540256; calls by dose curve; tested in HEK293 cells; note: nearly all actives have a fitted effect of over 50% in size
# Marburg entry inh = blocks Marburg virus binding to or entry into cells. Marburg virus pseudotyped entry inhibition, cell reporter. Potency, µM (doses to about 37.8 µM), actives largely listed as inhibitors. actives 1.8% (n = 300,000). AID 540276; calls by dose curve; tested in HEK293 cells
# FMDV inh = blocks foot and mouth disease virus; FMDV antiviral cell-based qHTS; Potency, µM (top dose mostly 57.9 µM), hits mostly inhibitors; actives 1.2% (n = 410,000); AID 1159524; calls by dose curve; tested in HEK293T cells; note: read-out not given here; nearly all actives have a fitted effect of over 45% in size
# A number is an active result; – = inactive; ? = inconclusive; · = no result shown; + = active, no number. An excerpt weighted towards active compounds, which were near 13% of everything screened.
SMILES,CHX counter,Shiga toxin inh,HCV inhibitor,Lassa entry inh,Marburg entry inh,FMDV inh
COc1ccccc1CC(=O)Nc1ccc(Cl)cc1C(=O)O,–,–,–,–,–,–
COc1cc(NC(=O)c2cc(Cl)ccc2Cl)ccc1NC(=O)c1cc2ccccc2o1,·,·,·,–,·,–
O=C(C1CCCCC1)N1CCN(c2ccnc3cc(Cl)ccc23)CC1,–,–,?,7.9µM,?,28µM
CN(C)CCCNc1nc2cc(-c3ccccc3)sc2c(=O)n1C,·,·,·,·,·,–
CC(C)(C)C(=O)/C=C(N)/C=C/c1ccccc1,28.5,–,–,–,?,–
O=c1cc(-c2ccc(O)c(O)c2)oc2ccc3ccccc3c12,·,·,?,?,?,6.31µM
O=C(Nc1cc(-c2ccccc2)[nH]n1)c1ccccc1F,42,105,–,?,?,–
O=C(/C=C/c1ccccc1)/C=C/c1ccccc1,49.5,134.4,?,?,9.2µM,?
CCOC(=O)C1=NN(c2cccc(C)c2)C2(S1)SC(C(C)=O)=C(C)N2c1ccccc1 (stereo unspecified),–,–,–,–,–,–
CCN(CC)c1ccc(/C=N/NC(=O)c2ccccn2)cc1,26,44,?,11µM,?,–
Cc1[nH]c2ccccc2c1/C=N/Nc1ccc([N+](=O)[O-])cc1,19,77,2µM,–,–,–
CCCc1cc(=O)[nH]c(SCC(=O)N2CCc3cc(OC)c(OC)cc3C2)n1,·,·,–,·,·,–
O=C(/C=C\c1ccc(-c2ccccc2)o1)c1ccccc1,42.1,110.4,–,?,?,–
CC(C)Oc1ccc(C(=O)N(Cc2ccco2)Cc2cccs2)cc1,·,·,·,?,–,–
CCSC1=C(C#N)C(c2ccc(Cl)cc2)C2=C(CCCC2=O)N1 (stereo unspecified),–,–,25µM,–,?,–
O=C(c1n[nH]c(=O)c2ccccc12)N1CCN(c2ccccc2Cl)CC1,–,–,–,–,?,?
CCNC(=S)Nc1ccc(Cl)cc1,–,–,–,–,–,–
Nc1cccc(/C=C/c2ccncc2)c1,19.6,58.7,–,·,·,–
CCOC(=O)/C(C#N)=C/C=C1/C=CC=CN1C,27.1,–,–,–,?,–
Cc1ccc(C(=O)COC(=O)COc2ccccc2[N+](=O)[O-])s1,·,·,–,–,?,–
CCOc1ccc(NC(=S)/C(=C(\[O-])c2ccc(C)c([N+](=O)[O-])c2)[n+]2ccccc2)cc1,33,41,–,–,–,–
CC(C)[C@H](NC(=O)OCc1ccccc1)C(=O)N[C@H](C=O)Cc1ccccc1,·,·,·,–,0.65µM,–
Cc1nn(-c2ccccc2)c(C)c1NC(=O)COc1ccc(F)cc1Cl,–,–,?,–,?,20µM
C/C(=N\NC(=O)c1cccc2ccccc12)c1cccnc1,–,–,–,–,–,–
CCN1CCN(C(=O)CCCCCn2c(=O)[nH]c3cc(C(=O)OC)ccc3c2=O)CC1,–,–,–,–,–,–
SMILES,CHX counter,Shiga toxin inh,HCV inhibitor,Lassa entry inh,Marburg entry inh,FMDV inh
OCC1(CCOc2ccccc2)CCN(Cc2ccccc2OC(F)F)CC1,–,–,–,–,?,–
CCSc1nnc(-c2ccncc2)o1,–,–,–,–,–,–
CCCC(=O)OC1(C(=O)CO)CCC2C3CCC4=CC(=O)CCC4(C)C3C(O)CC21C (stereo unspecified),–,–,·,·,·,·
CCN(CC)c1ccc(C(=O)c2ccccc2C(=O)O)c(O)c1,22,28,–,–,–,–
O=C(O)c1ccc(N/N=C/c2ccc(OC(=O)c3cccc(Cl)c3)cc2)cc1,37,75,–,·,·,20µM
Nc1nc2c(s1)C(=O)CC(c1ccccc1)C2 (stereo unspecified),–,–,–,–,–,–
O=C(CSc1nnc(-c2ccccc2)o1)NCC1CCCCC1,–,–,?,–,–,–
Cc1ccc2[nH]c3nc(SCCN4CCOCC4)nnc3c2c1,28,86,–,?,–,–
CNS(=O)(=O)c1cn(CC(=O)Nc2ccc(OC)c(Cl)c2)cc1S(=O)(=O)NC,·,·,·,–,·,–
O=C(CN1CCN(c2ccccc2)CC1)Nc1ccncc1,–,–,?,·,·,–
CCCCC[C@@H](C)N1C[C@@H](COCc2ccccc2)Oc2cc(N3CCC[C@H]3CO)ccc2S1(=O)=O,·,·,·,·,·,–
O=C1Cc2cc(S(=O)(=O)N3CCN(c4ccc(C(=O)O)cc4)CC3)ccc2N1,·,·,·,·,·,–
CCOc1ccc(NC2SC(=O)N(Cc3ccccc3)C2=O)cc1 (stereo unspecified),·,·,·,–,·,–
CC(Oc1ccccc1)C(=O)Nc1ccc(C(=O)OCc2cc(=O)n3nc(C4CC4)sc3n2)cc1 (stereo unspecified),·,·,·,?,·,28.2µM
COc1ccc(OC)c(-c2csc(NC(=O)Cc3cc(OC)c(OC)c(OC)c3)n2)c1,–,–,11µM,–,?,?
C[C@@H](NC(=O)[C@@H]1Cc2ccccc2CN1)C(=O)Nc1ccc2c(c1)OCCO2,27,67,–,·,·,–
CCOc1ccc(N(CC(=O)Nc2cc(C)cc(C)c2)S(C)(=O)=O)cc1,59,75,?,·,·,–
COc1ccccc1NC(=O)COc1ccc(/C=N/NC(=O)CSCc2ccc(Cl)cc2)cc1,–,–,?,–,?,18µM
CCNC(=O)C1CCCN(c2nn3cc(-c4ccc(C)cc4)nc3s2)C1 (stereo unspecified),·,·,·,–,·,20µM
O=C1NC(=O)N(Cc2ccccc2)C(=O)/C1=C/C=C/c1ccco1,–,–,?,·,·,13µM
COc1ccc(S(=O)(=O)N2Cc3ccccc3-n3nncc3C2)cc1,·,·,·,·,·,–
Cc1nn(-c2ccccc2)c(C)c1/C=N\N1CCN(c2ccc(Cl)cc2)CC1,–,–,–,–,–,?
COC(=O)c1sc(-c2ccccc2)cc1NC(C)=O,–,–,8.9µM,–,?,–
CN(C(=O)c1cccc(NC(=O)Cc2ccc(NC(=O)C3CCCN(C(=O)CCc4ccccc4)C3)cc2)c1)C1CCCCC1 (stereo unspecified),·,·,3.16µM,·,·,14.1µM
COc1ccccc1C(=O)Nc1ccc(C(=O)N2CCCC2)cc1,–,–,–,–,–,–
SMILES,CHX counter,Shiga toxin inh,HCV inhibitor,Lassa entry inh,Marburg entry inh,FMDV inh
CN(C)c1ccc(/C(=N\O)c2ccccc2)cc1,34.6,83.1,–,–,–,–
COc1ccccc1C(=O)NC(=Nc1nc2ccccc2o1)NC(=O)c1ccccc1OC,17,22,?,–,–,–
Cc1ccc(O)c(C2=NNC(c3ccc(Cl)cc3)C2)c1 (stereo unspecified),59,70,?,·,·,–
C/C(O)=C\c1nc2ccccc2oc1=O,24.7,47.0,–,–,–,–
Cn1ccnc1SCc1cn2ccccc2n1,29.9,82.3,–,?,–,–
O=C(NCCCN1CCN(c2ccc(F)cc2)CC1)c1cccc(N2CCCC2=O)c1,–,–,–,–,–,–
CCn1ccc2cc(S(=O)(=O)N3CCC(C(=O)NCCc4ccc(C)cc4)CC3)ccc21,·,·,·,–,·,–
O=C(Cc1ccccc1)OCC(=O)c1ccccc1,30.3,–,–,–,–,–
Cc1ccc(-c2nc3ccccc3c(=O)o2)cc1,23,·,–,·,·,–
CS(=O)(=O)N1CCC[C@@]2(CCN(Cc3nccs3)C2)C1,·,·,·,·,·,–
CS(=O)(=O)NN1C(=O)c2ccccc2NC1c1cccc(O)c1 (stereo unspecified),–,–,–,–,–,–
Cc1ccc(-c2nc(CS(=O)(=O)CC(=O)N3CCOCC3)c(C)o2)cc1,–,–,–,·,·,–
O=C1C=Cc2cccc3ccc(O)c1c23,·,·,?,–,–,–
